Test results reported in PubChem BioAssay (NCATS).
Inconclusive results are not listed. Active and inactive are the calls of the source. Unless noted, calls come from the whole dose curve.

Tests used:
[1] = qHTS to identify inhibitors of the type 1 interferon - major histocompatibility complex class I in skeletal muscle: primary screen against the NCATS Pharmaceutical Collection (AID 1347407; active = well fitted curve in the direction sought with a large enough effect; an effect the other way counts as inactive or inconclusive;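 note: luminescence of HiBiT knocked into endogenous HLA-B as interferon-induced MHC class I level; % is set by controls: 0 for no effect and ±100 for the full control effect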)
In short: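 Immortalized human myoblasts (C25cl48) with HiBiT knocked into endogenous HLA-B*08:01 were stimulated with 4.0 ng/ml IFN-beta and treated with compounds ([…] top 46 uM) for 24 hrs at 37 C. HiBiT lytic luminescence read.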

[2] = target: Protein phosphatase 1D (Homo sapiens) (UniProt O15297); test: RapidFire Mass Spectrometry qHTS Assay for Modulators of WT P53-Induced Phosphatase 1 (WIP1) (AID 1347424; active = well fitted curve in the direction sought with a large enough effect; an effect the other way counts as inactive or inconclusive;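 note: amount of dephosphorylated VEPPL-S-QETFS peptide product formed by WIP1; series mostly up to about 63 µM; plate controls were DMSO wells for no effect and GSK830371 inhibitor control at 10 µM for full effect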)
Chain of Protein phosphatase 1D (Homo sapiens) (O15297 whole entry, looked up): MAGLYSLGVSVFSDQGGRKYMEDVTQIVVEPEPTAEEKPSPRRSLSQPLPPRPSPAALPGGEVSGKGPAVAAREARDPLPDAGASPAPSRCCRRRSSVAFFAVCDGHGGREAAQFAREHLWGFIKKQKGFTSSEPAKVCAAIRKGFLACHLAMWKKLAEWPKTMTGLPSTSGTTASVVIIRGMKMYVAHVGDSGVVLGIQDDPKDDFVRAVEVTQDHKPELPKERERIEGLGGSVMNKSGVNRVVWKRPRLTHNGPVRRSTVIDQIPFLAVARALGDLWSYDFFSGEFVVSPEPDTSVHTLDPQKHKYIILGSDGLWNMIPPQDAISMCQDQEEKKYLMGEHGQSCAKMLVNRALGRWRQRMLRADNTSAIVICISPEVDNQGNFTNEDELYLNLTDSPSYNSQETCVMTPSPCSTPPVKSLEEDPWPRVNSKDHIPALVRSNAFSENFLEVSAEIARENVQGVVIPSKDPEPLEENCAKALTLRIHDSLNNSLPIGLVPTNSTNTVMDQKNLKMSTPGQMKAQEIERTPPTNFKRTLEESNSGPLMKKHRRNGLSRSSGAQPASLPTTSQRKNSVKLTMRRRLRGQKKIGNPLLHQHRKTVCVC
In short: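 10 nM WIP1 + cpd, 1 h RT; + 2 uM VEPPL-pS-QETFS, 5 min RT; stop 0.5% formic acid; labelled product standard 1 uM; RapidFire MS. Buffer 50 mM Tris pH 7.5, 30 mM MgCl2, 1 mM TCEP.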

[3] = target: Protein phosphatase 1D (Homo sapiens) (UniProt O15297); test: Rhodamine-PBP qHTS Assay for Modulators of WT P53-Induced Phosphatase 1 (WIP1) (AID 1347425; active = well fitted curve in the direction sought with a large enough effect; an effect the other way counts as inactive or inconclusive; note: % of control where 0% means no effect)
In short: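 The read-out is the change in Rhodamine-PBP fluorescence (f1 - f0, ex 525/em 598 nm) as Pi is released, read each minute for 11 min. Final reaction: 5 nM WIP1, 10 uM phosphopeptide VEPPL-pS-QETFS, 10 uM Rh-PBP, 50 mM Tris-HCl pH 7.5, 30 mM MgCl2. Compound was preincubated with enzyme for 1 hour at room temperature.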

[4] = Primary qHTS for Huh7 cytotoxicity: counterscreen for inhibitors of MERS-S pseudotyped particle cell entry (AID 1479147); note: potency is the fitted concentration of half-maximal effect; for activity change, negative = cytotoxicity: % is set by controls: 0 for no effect and ±100 for the full control effect
[5] = Primary qHTS for Vero E6 cytotoxicity: counterscreen for inhibitors of SARS-S pseudo-typed particle cell entry (AID 1479150); for activity change, negative = cytotoxicity: % is set by controls: 0 for no effect and ±100 for the full control effect
[6] = Primary qHTS for inhibitors of MERS-S pseudo-typed particle cell entry (AID 1479149); note: nearly all actives have a fitted effect of over 60% in size; note: potency is the fitted concentration of half-maximal effect; for activity change, negative = inhibition: series mostly up to about 57 µM; % is set by controls: 0 for no effect and ±100 for the full control effect
[7] = Primary qHTS for inhibitors of SARS-S pseudo-typed particle cell entry (AID 1479145); note: nearly all actives have a fitted effect of over 45% in size; note: potency is the fitted concentration of half-maximal effect

CCC(=O)C(CCN(C)C)(c1ccccc1)c1ccccc1
inactive: Potency [1] | Potency [2] | outcome [3] | Potency [4] | Potency [5]

CN1C(=O)[C@@H](NC(=O)c2cc3ccccc3[nH]2)N=C(c2ccccc2)c2ccccc21
inactive: Potency [1] | outcome [3]

CN1C2CCC(C)(C)C1CC(OC(=O)C(O)(c1cccs1)c1cccs1)C2 (stereo not given)
inactive: Potency [1] | Potency [2] | outcome [3] | Potency [4] | Potency [5]

O=C(N[C@@H]1N=C(c2ccccc2F)c2cccc3c2N(CC3)C1=O)c1cc2ccccc2[nH]1
inactive: Potency [1] | outcome [3]

c1ccc2nc(N3CCNCC3)ccc2c1
inactive: Potency [1] | outcome [3]

C#C[C@]1(O)C=C[C@H]2[C@@H]3CCC4=CC(=O)CC[C@@H]4[C@H]3CC[C@@]21CC
inactive: Potency [2] | outcome [3] | Potency [4] | Potency [6] | Potency [5]

CCC(=O)O[C@H]1CC[C@H]2[C@@H]3CCC4=CC(=O)CC[C@]4(C)[C@H]3CC[C@]12C
inactive: Potency [2] | outcome [3] | Potency [7] | Potency [4] | Potency [6] | Potency [5]

Nc1ccc2cc3ccc(N)cc3nc2c1
active: Potency [7] 14.1 µM

C[C@H]1O[C@@H](O[C@H]2CC[C@@]3(C)[C@H](CC[C@@H]4[C@@H]3C[C@@H](O)[C@]3(C)[C@@H](C5=CC(=O)OC5)CC[C@]43O)C2)C[C@H](O)[C@@H]1O[C@H]1C[C@H](O)[C@H](O[C@H]2C[C@H](O)[C@H](O[C@@H]3O[C@H](CO)[C@@H](O)[C@H](O)[C@H]3O)[C@@H](C)O2)[C@@H](C)O1
inactive: Potency [6]
active: Potency [7] 0.891 µM | Potency [4] 1 µM

CCCN(CCC)C(=O)C(CCC(=O)O)NC(=O)c1ccccc1 (stereo not given)
inactive: Potency [7] | Potency [4] | Potency [6] | Potency [5]

CCOc1c(N2CCOCC2)cnn(C)c1=O
inactive: Potency [7] | Potency [4] | Potency [6] | Potency [5]

Cc1nnc(C(=O)NC(C)(C)c2nc(C(=O)NCc3ccc(F)cc3)c(O)c(=O)n2C)o1
inactive: Potency [7] | Potency [4] | Potency [6] | Potency [5]

C[C@@H]1C[C@H]2[C@@H]3CCC4=CC(=O)C=C[C@]4(C)[C@@]3(F)[C@@H](O)C[C@]2(C)[C@@]1(O)C(=O)COC(=O)c1ccncc1
inactive: Potency [7] | Potency [4] | Potency [6] | Potency [5]

CCCCC[C@H](O)C=C[C@H]1[C@H](O)CC(=O)[C@H]1CC=CCCCC(=O)O
inactive: Potency [7] | Potency [4] | Potency [6] | Potency [5]

CC(C)C[C@@H](N)C(=O)O
inactive: Potency [7] | Potency [4] | Potency [6] | Potency [5]

CC(=O)Oc1ccc(C(=C2CCCCC2)c2ccc(OC(C)=O)cc2)cc1
inactive: Potency [7] | Potency [4] | Potency [6] | Potency [5]

CC(=O)OCC(=O)[C@@]1(O)CCC2C3CCC4=CC(=O)CC[C@]4(C)C3[C@@H](O)C[C@@]21C (stereo not given in full)
inactive: Potency [7] | Potency [4] | Potency [6] | Potency [5]

CC(=O)OCC1=C(C(=O)O)N2C(=O)[C@@H](NC(=O)CSc3ccncc3)[C@H]2SC1
inactive: Potency [7] | Potency [4] | Potency [6] | Potency [5]

CC(=O)Oc1ccc2c(c1)CC[C@@H]1[C@@H]2CC[C@]2(C)[C@@H](O)CC[C@@H]12
inactive: Potency [7] | Potency [4] | Potency [6] | Potency [5]

C/C(=N/NC(=O)c1ccncc1)C(=O)O
inactive: Potency [7] | Potency [4] | Potency [6] | Potency [5]

CC1=C(C)C(=O)C(C(CCCCCC(=O)O)c2ccccc2)=C(C)C1=O (stereo not given)
inactive: Potency [7] | Potency [4] | Potency [6] | Potency [5]

c1ccc([C@H]2CN3CCSC3=N2)cc1
inactive: Potency [7] | Potency [4] | Potency [6] | Potency [5]

C[C@H]1C[C@H]2[C@@H]3CCC4=CC(=O)C=C[C@]4(C)[C@H]3C(=O)C[C@]2(C)[C@@]1(O)C(=O)CO
inactive: Potency [7] | Potency [4] | Potency [6] | Potency [5]

CC(C)=CCOc1ccc(/C=C/C(=O)c2ccc(OCC=C(C)C)cc2OCC(=O)O)cc1
inactive: Potency [7] | Potency [4] | Potency [6] | Potency [5]

Oc1c(Cl)cc(Cl)c2cccnc12
inactive: Potency [7]

COC(=O)Nc1nc2ccc(S(=O)c3ccccc3)cc2[nH]1 (stereo not given)
inactive: Potency [7] | Potency [4] | Potency [6]

NS(=O)(=O)c1ccc(N2CCCCS2(=O)=O)cc1
inactive: Potency [7] | Potency [4] | Potency [6] | Potency [5]

O=Cc1ccccc1C=O
inactive: Potency [7] | Potency [4] | Potency [6] | Potency [5]

NC(N)=NCCC[C@H](N)C(=O)O
inactive: activity change, negative = inhibition [7] -24.6% [at 5.34 µM] | outcome [4] inactive [at 5.34 µM] | outcome [6] inactive [at 5.34 µM] | activity change, negative = cytotoxicity [5] 0.575% [at 5.34 µM]

CN1[C@@H]2CC[C@H]1CC(NC(=O)n1c(=O)[nH]c3ccccc31)C2 (stereo not given in full)
inactive: Potency [7] | Potency [4] | Potency [6] | Potency [5]

CCCCCCCCCCCCCCCC[N+](C)(C)Cc1ccccc1
active: Potency [7] 7.94 µM
inactive: Potency [4]

CCCCCCCCCCCCCCCC[n+]1ccccc1
active: Potency [7] 3.16 µM | Potency [4] 11.2 µM | Potency [6] 7.08 µM

O=C(O)CCC(=O)OC[C@@H](NC(=O)C(Cl)Cl)[C@H](O)c1ccc([N+](=O)[O-])cc1
inactive: Potency [7] | Potency [4] | Potency [6] | Potency [5]
